# Experimental data reported in PubChem BioAssay AID2685 (National Center for Advancing Translational Sciences (NCATS), 2010).
# Hit rate of the full screen: of about 320,000 compounds, about 2,100 (0.66%) were called active. Roughly 53% stayed inconclusive and do not appear here. This is one part of a sample in which actives are shown more often than they occur. Calls follow the shape of the dose curve; as a rule, active = well fitted inhibition curve with a large enough effect in the signal ratio, with a control signal flat (not every such curve was filed as active); inconclusive = small, poorly fitted or top-dose-only effect, or effect the other way, or a change in a side signal; inactive = flat fitted curve, though single readings scatter; the % refers to the signal ratio.
# Experiment: qHTS Assay for Lipid Storage Modulators in Drosophila S3 Cells;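 as to cell number change: cells counted by Cell Tracker Red CMTPX staining in the red channel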; as to lipid storage change, negative = inhibition: % is scaled to controls: 0 for no effect and ±100 for the full control effect
# Conditions: BODIPY lipid droplet fluorescence, 18-24 h, cells fed with added oleic acid; cell number change: measured here: cell count max response; series mostly up to 46.1 µM; lipid storage change, negative = inhibition: at the top concentration
# Outline: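 Drosophila S3 cells got compounds at several concentrations plus oleic acid (400 uM solution). Laser-scanning cytometry with 488 nm excitation read lipid droplets at 500-530 nm and cells at 575-640 nm. Percent activity was relative to 20 uM Triacsin C.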
# Potency is read from the fitted curve at half-maximal effect.
SMILES,"lipid storage change, negative = inhibition",cell number change,Potency,outcome
C=CCN1C(=O)C2(OCCO2)c2cc(C)ccc21,-2.45% (inactive),5.32%,–,–
CCCOc1ccc(N2C(=O)C3ON(c4ccccc4)C(CCC)C3C2=O)cc1 (centres undefined),–,10.7%,18.4 µM (active),–
CC(=O)c1ccc(NC(=O)Nc2ccc(S(=O)(=O)N3CCCC3)cc2)cc1,–,-4.34%,9.2 µM (active),–
O=C(OCC(=O)N(C1CCCCC1)C1CCCCC1)c1ccc(O)cc1,–,3.31%,–,inactive
O=[N+]([O-])c1cccc(S(=O)(=O)NCc2ccncc2)c1,–,-3.97%,10.3 µM (active),–
OC1(CN2CCOCC2)C2CN3CCN(C2)CC1(c1ccccc1)C3 (centres undefined),5.96% (inactive),10%,–,–
Cc1ccccc1N=C1N=C(N)c2ccccc21,3.18% (inactive),4.71%,–,–
COc1ccc(CCNC(=O)/C=C/c2ccc(OC)c(S(=O)(=O)N3CCOCC3)c2)cc1,-3.03% (inactive),7.46%,–,–
CC(=O)OCCn1c(C)[n+](CCOC(C)=O)c2cc(Cl)c(Cl)cc21,3.84% (inactive),13.2%,–,–
CCOc1ccc(C(=O)NCC(=O)OCc2ccc(F)cc2Cl)cc1,8.58% (inactive),13.4%,–,–
CC(=O)NCCc1nc2ccccc2n1CCOc1ccccc1,6.98% (inactive),18.1%,–,–
CCOc1ccc(/C=N/n2c(SC)nnc(C(C)(C)C)c2=O)cc1,–,-13.9%,–,inactive
CCCCCC/C=N/Nc1nnc(Cc2ccc(OC)c(OC)c2)c(=O)[nH]1,-24% (inactive),–,–,–
O=c1[nH]c(C2CCCN(S(=O)(=O)c3ccccc3)C2)nc2c1nnn2Cc1cccc(Cl)c1 (centres undefined),–,7.14%,2.59 µM (active),–
CCOC(=O)C(=O)NC(C)CCc1ccccc1 (centres undefined),-6.25% (inactive),-12.3%,–,–
COc1cc(C(=O)Nc2ccccc2C(=O)NCc2cccnc2)cc(OC)c1OC,–,-22.9%,–,inactive
COC(=O)c1ccccc1NC(=O)COC(=O)CO/N=C(\C)c1ccc2c(c1)OCO2,-14.2% (inactive),-2.37%,–,–
CN(C)c1ccc(/C=N/NC(=O)c2ccccc2O)o1,1.62% (inactive),–,–,–
CCOc1ccc(NC(=O)C2CCN(S(=O)(=O)c3ccc4c(c3)NC(=O)C(C)S4)CC2)cc1 (centres undefined),–,–,1.03 µM (active),–
COc1ccc(-c2cc(C(=O)N3CCN(c4ncccn4)CC3)c3ccccc3n2)c(OC)c1,-1.54% (inactive),–,–,–
N/C(=N\OC(=O)c1cccc2ccccc12)c1ccncc1,23.4% (inactive),1.71%,–,–
CCOC(=O)[C@H]1[C@H]2COc3cc(OC)ccc3[C@@H]2N2C(=O)c3cc(OC)ccc3NC(=O)[C@@]12C,12% (inactive),-12.2%,–,–

SMILES,"lipid storage change, negative = inhibition",cell number change,Potency,outcome
CCOC(=O)CNC(=O)CSc1nnc(-c2ccco2)n1Cc1ccco1,13.7% (inactive),-21.7%,–,–
COc1ccc(CC(=O)NNC(=O)c2ccco2)cc1OC,–,-12.7%,–,inactive
CCOc1ccc(N(CC(=O)NCCOc2ccc(C)cc2)S(=O)(=O)c2ccccc2)cc1,2.62% (inactive),23.7%,–,–
N=C1C(=O)OCC1c1ccccc1NC(=O)c1ccc(F)cc1 (centres undefined),–,-9.08%,–,inactive
COc1ccc(N2CCN(C(=O)c3ccc4c(=O)n(CCc5ccc(OC)c(OC)c5)c(=O)[nH]c4c3)CC2)cc1,-2.58% (inactive),-0.645%,–,–
O=C(Nc1nnc(Cc2ccc(F)cc2)s1)Nc1ccccc1F,–,-6.61%,–,inactive
O=C(Nc1cccc([N+](=O)[O-])c1)C(=O)N1CCCCC1,14.2% (inactive),-20.3%,–,–
CCCS(=O)(=O)N1CCCC(C(=O)NCCc2ccccc2)C1 (centres undefined),–,1.16%,–,inactive
CCOc1ccc(C2c3[nH]c4ccccc4c3C[C@H]3C(=O)N(C4CC4)CC(=O)N23)cc1OC (some centres undefined),9.36% (inactive),5.07%,–,–
CCOc1ccccc1-n1c(SCC(=O)N2CCOCC2)nnc1-c1ccccn1,3.34% (inactive),1.75%,–,–
CCOC(=O)Cn1nc(C)c([N+](=O)[O-])c1C,–,2.33%,–,inactive
CCCc1ccc2oc(C(=O)N3CCC(O)CC3)c(C)c2c1,–,4.78%,–,inactive
CCOC(=O)C1CCN(C(=O)C(CCSC)NC(=O)COc2ccccc2)CC1 (centres undefined),–,22.1%,–,inactive
CCCCN(C(=O)C1CC(=O)N(c2ccc(C)cc2)C1)c1c(N)n(CCC)c(=O)[nH]c1=O (centres undefined),–,-1.39%,20.6 µM (active),–
COc1cc(NC(=S)NCc2cccnc2)cc(OC)c1,–,-12.6%,5.8 µM (active),–
O=C(NC1(Cc2ccc(O)cc2)CCCCC1)c1ccccc1,–,-23.1%,5.17 µM (active),–
COc1cnc(-c2ccccc2)nc1Sc1ccccc1,9.35% (inactive),14.5%,–,–
CC1CN(C(=O)c2ccc(COc3ccc4ccccc4c3)o2)CC(C)O1 (centres undefined),17.9% (inactive),18.9%,–,–
COc1ccc(/C=C2/N=C(SC3CCOC3=O)N(c3cccc(OC)c3)C2=O)cc1 (centres undefined),-2.83% (inactive),-7.72%,–,–
CCc1ccc(N2CC(C(=O)Nc3nccs3)CC2=O)cc1 (centres undefined),12.6% (inactive),-0.507%,–,–
Cc1cc(OC(C)C(=O)NCC(O)c2ccccc2)c2c(C)cc(=O)oc2c1 (centres undefined),–,6.57%,–,inactive
O=C(O)CNS(=O)(=O)Cc1ccccc1,–,2.83%,–,inactive
